In the supplement of paper PMC3334620:
Over roughly 33,000 sequences, “E-score (-0.5 to 0.5)” has its median near -0.036; the highest 2% begin near 0.37. Many of the other results were omitted from the sample, so the highest values are more common in it than they were.

Molecular target: T1, Yer064c (UniProt P40041)
T1 sequence: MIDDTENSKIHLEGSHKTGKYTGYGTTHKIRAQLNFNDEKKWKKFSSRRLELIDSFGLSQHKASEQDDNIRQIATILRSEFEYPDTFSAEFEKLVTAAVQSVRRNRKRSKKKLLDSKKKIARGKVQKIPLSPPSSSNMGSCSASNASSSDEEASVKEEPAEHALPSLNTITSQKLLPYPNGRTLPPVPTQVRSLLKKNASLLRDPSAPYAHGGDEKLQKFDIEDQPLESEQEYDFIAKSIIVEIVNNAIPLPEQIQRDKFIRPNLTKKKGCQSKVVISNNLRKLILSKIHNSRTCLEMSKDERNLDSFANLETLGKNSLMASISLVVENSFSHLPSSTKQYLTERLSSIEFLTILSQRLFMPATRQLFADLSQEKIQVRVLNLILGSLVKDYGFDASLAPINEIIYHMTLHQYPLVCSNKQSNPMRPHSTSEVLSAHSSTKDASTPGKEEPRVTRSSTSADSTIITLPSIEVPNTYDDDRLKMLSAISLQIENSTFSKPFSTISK
Assay: PBM E-score (8-mer binding enrichment) (E-score (-0.5 to 0.5)); higher = stronger / more preferred TF binding
Details: protein concentration: 200 nM; construct: GST-full length
Experimental: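 Universal 'all 10-mer' protein binding microarrays (Agilent AMADID 015681) probed with GST-tagged S. cerevisiae TFs (full-length or DBD) made by in vitro transcription/translation (PURExpress), about 100-200 nM. Bound TF was detected with fluorescent anti-GST. Each ungapped 8-mer (which stands for itself and its reverse complement) is scored by the PBM enrichment score (E-score), a modified Wilcoxon-Mann-Whitney statistic from -0.5 to +0.5, computed with the Universal PBM Analysis Suite. Scale: above 0.35 generally sequence-specific binding.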

Sequence | PBM E-score
AACTATTA | -0.00806
ATATCTCA | 0.0798
GCGATAAC | -0.135
ATGAATCG | 0.355
AAGACTCC | 0.387
TCTCGAAA | 0.0754
CAATCAGG | 0.218
GTACTCAC | 0.387
GAATAGTA | -0.0424
ACGGATAA | -0.0519
ACAGTCAG | 0.378
TAGTCATA | 0.489
ACTGTCAA | -0.0537
CTATCATC | -0.0157
ACCTGACT | 0.44
ATCGTCAT | 0.0309
CGAAGCCA | 0.0935
CTTGACTC | 0.463
AGTAGTAG | 0.00559
CAGTCGGA | 0.118
GCAGTCCA | 0.123
CGTCGAGA | 0.0495
CCGTTTGA | 0.0399
ACGCATAT | -0.225
TGCGTAAA | 0.026

Sequence | PBM E-score
GATCATTA | 0.128
CATGAGTA | 0.341
ATGACTTA | 0.475
AGTGACGG | -0.0747
ACCGATCT | -0.255
AGGTACCG | -0.156
GTGGGTTA | 0.103
CATCATCA | 0.161
GTGAGAAA | -0.0285
AGTAGTAA | 0.156
CAAGACGC | -0.166
AAAGTCCT | 0.0605
ACCGAACT | -0.0318
AAGATTTA | 0.136
ACTAACCG | 0.163
CATTTGGA | 0.0626
GATTCAAC | 0.385
GGGGAGAC | -0.0271
CGTCACGC | -0.184
CAATAGTA | -0.0839
GAGAATCC | -0.141
AAGACTCG | 0.373
TACAGTCA | 0.418
AGGACTGA | 0.244
ACACCCAA | -0.0135

Sequence | PBM E-score
AATTCAAC | -0.0608
GGACCTAC | -0.132
ATAAGTCG | 0.223
CCGTAATA | 0.0217
AAACGGGG | -0.128
CCGCAAGC | -0.268
ACCCTAGA | -0.0589
AGTTAGTG | 0.0232
GACTCAAA | 0.48
ATATGCAG | 0.196
GATCACCC | 0.00825
CCTTCAGC | -0.126
ATCTCAGA | -0.113
AAGTGACC | -0.00564
ACCCCAAT | -0.114
ATTGTACA | 0.0112
GATTCATA | 0.381
AGTCACTC | 0.467
CGCGGTAG | -0.0407
ACGATACT | -0.155
GTACTCAA | 0.314
AGTAGCTG | 0.0121
GCTACCAA | -0.00248
CTTAGTTA | 0.221
CGGTCATC | -0.108

Sequence | PBM E-score
ACCACTTG | -0.0296
AATCGTGC | 0.137
GCGTAGCC | 0.074
CTGACTAC | 0.469
AGTCAAAT | 0.412
CTGATTAA | 0.405
GGACTAAC | 0.367
CCTGACAA | -0.124
ACGGAGTG | -0.215
GAACCAGA | 0.0172
AACTCTCA | 0.0457
GGTCACAC | -0.00398
CCGAGTCG | 0.261
AACGAGTT | 0.0273
GGGCCCGA | -0.142
TACTACAA | 0.119
CTGGAGAC | -0.0698
AGATCTAA | -0.0235
CCATCCCA | 0.0189
CCAGAGTA | -0.0992
TGCTGAAA | -0.0596
CCTGACTA | 0.461
ATTACTCA | 0.329
CATCCGAA | 0.123
CCGGGTAA | -0.0414

Sequence | PBM E-score
AGGTGACG | -0.188
CCTCATTC | -0.176
AAGTCGTA | 0.328
ATGATTGC | 0.375
AGGACTTC | 0.201
GGTGATGA | 0.191
GCCAATAC | -0.222
AGTCATTC | 0.482
CAGATTCA | 0.157
CACCAACC | -0.0246
GAGTCAGC | 0.48
GTTATGGA | -0.119
ACCGGCAG | -0.243
ACTATCTC | 0.212
AACTGTTA | 0.0274
AGGTAGTA | 0.0729
AATCAGCG | 0.344
AAATGATC | 0.121
ACGACTAG | 0.359
ACTCGAAC | 0.136
ACTGAGTC | 0.477
CAGTACTC | 0.24
GCAGTCCC | -0.00282
CGTCAGAC | -0.124
CAATCATG | 0.369

Sequence | PBM E-score
GTGACTGA | 0.447
AGTGATAC | 0.0829
CAGCTTTA | -0.123
AACGAGTC | 0.42
AGGACTGC | 0.13
AGGAGCGC | -0.205
AATGATAA | 0.0741
GACTAGGC | 0.297
ATGCACCC | -0.0692
ATAATCTC | 0.137
GAGAGCGA | -0.0993
CGGAGTCC | 0.307
CCGGAGTA | 0.0206
CTTTAACA | -0.0802
CGATGTCA | -0.0638
CCGTCATA | 0.0861
CTAACCGA | 0.171
TCAGTCAA | 0.348
ATCAATCC | -0.0246
TGAGTCAA | 0.489
TACTATCA | 0.0134
ATGTACTG | 0.0673
CATCTGTA | -0.0129
CCTTCCCA | -0.0175
AATCACGG | 0.322

Sequence | PBM E-score
GTTAGTGA | 0.171
CCCATGCC | -0.231
ATTAGCCG | -0.106
GACTCGCA | 0.414
AAGTCATC | 0.471
AAGGAGTG | -0.187
GCGACTAC | 0.391
AGTCACCC | 0.479
ATTCAAAT | 0.214
ATTCACGC | 0.132
GAGCCATC | 0.342
CGGATTAA | 0.208
AAGCATTG | -0.159
ACAGTCAA | 0.319
CCGCGGAC | -0.0248
GACTTATC | 0.307
AGAGACTG | 0.0785
AACCGTAC | -0.0826
CAACAGGG | -0.202
GAGCGCGC | -0.194
TGGGCTAA | -0.0729
GATTCTCA | 0.221
CAGAGTCC | 0.212
CGTGAGCC | 0.0694
GCCATTCA | -0.0419

Sequence | PBM E-score
AAATAGTC | 0.382
CGAGTCGA | 0.271
CGTCGTAC | -0.0504
GAATCATA | 0.464
ACGATAAC | -0.0162
CTCCCCGA | -0.0625
GGGTAAAC | 0.0204
CTCATCGA | 0.173
GTGAATCA | 0.48
AATCATGA | 0.43
AGTCAGCC | 0.458
GAATCTCA | 0.101
CCCAGAGG | -0.276
ACATGAGC | 0.046
CTTACGTA | 0.131
CCTTAGAC | 0.063
TCGTAGCA | 0.128
AGTCAGGC | 0.449
TCCAACCA | -0.132
ACTTACAT | -0.0151
GTAGCGAA | -0.0282
AATACCAA | -0.0127
GAGACTCA | 0.467
ACGACTAA | 0.438
GCCAACCC | -0.343

Sequence | PBM E-score
ATCTCTAG | -0.0229
CTAGTCGC | 0.316
GAAATCAC | 0.347
ACTCATCT | 0.401
AATGAGCA | -0.0702
AAGTCATA | 0.46
CGCTGCTC | -0.243
GTTACTAA | 0.184
AGTCTCCA | 0.27
ACGGAGTC | 0.431
CAAGTCAG | 0.306
AGTCTTCG | 0.418
CCTTTATC | -0.243
CTGATTTA | 0.238
AGCAAATA | -0.157
CTGCCTAC | -0.0918
AATTGACC | -0.0998
AACTCATA | 0.275
AACTCGAA | -0.0714
CCAGAACC | -0.1
CACTAGTC | 0.274
GGCAATCA | 0.283
ACCCCTTA | -0.00226
